In PubChem BioAssay (NCATS) one finds Potency data, which are given here for 8 molecules.

A short description of assay [1]: MultiTox-Fluor Cytotoxicity Assay - LYMP1-003 - Live Cells (AID 962).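 Note: cytotoxic hits lower the live-cell protease signal.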 The method in brief:
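LYMP1-003 human lymphoblastoid cells (2500/well) in complete medium were preincubated 5 hr at 37 C, then exposed to compounds for 16 hr at 37 C. Live-cell protease cleavage of GF-AFC read by fluorescence (Ex/Em 405/510); AC50 from Hill fits.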

Assay [2] is described as follows: Cell Viability - LYMP1-003 - Assay at 24 hr (AID 963). The method in brief:
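Human lymphoblastoid LYMP1-003 cells (2500/well) were rested 5 hr at 37 C, then exposed to compounds in complete medium for 24 hr at 37 C. Cellular ATP was quantified by CellTiter-Glo luminescence, and AC50 values came from Hill fits of concentration-response data.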

Assay [3] can be described thus: Cell Viability - LYMP1-003 - Assay at 40 hr (AID 964). Note: series mostly up to about 92 µM; nearly all actives have a fitted effect of over 60% in size. The method in brief: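 Human lymphoblastoid LYMP1-003 cells, 2500/well in complete medium, rested 5 hr at 37 C, then exposed to compounds for 40 hr at 37 C. Viability read as intracellular ATP by CellTiter-Glo luminescence; AC50 from Hill fits of concentration-response data.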
The nature of assay [4]: Cell Viability - LYMP2-003 (AID 965).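 Note: cells exposed to compounds for 24 h before reading; nearly all actives have a fitted effect of over 50% in size.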 The method in brief:
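CellTiter-Glo luminescence quantified ATP loss after 24 h compound treatment of LYMP2-003 lymphoblastoid cells at 37 C. Titration series were fitted with the standard Hill equation to give AC50.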

Assay [5] is described as follows: Cell Viability - LYMP2-005 (AID 967). Note: series mostly up to about 92 µM. The method in brief: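 LYMP2-005 human lymphoblastoid cells (2500/well) were treated with compounds for 24 h at 37 C. Intracellular ATP was then measured by CellTiter-Glo luminescence after 30 min at room temperature. AC50 values came from Hill-equation fits of qHTS concentration-response data.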
The nature of assay [6]: Cell Viability - LYMP2-011 (AID 969). Note: nearly all actives have a fitted effect of over 60% in size. The method in brief: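 Human lymphoblastoid cells (2500/well) were plated in complete medium, preincubated 5 hr at 37 C, then exposed to compounds for 24 hr at 37 C. Intracellular ATP was read by CellTiter-Glo luminescence, and AC50 came from Hill-equation concentration-response fits.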
A short description of assay [7]: Cell Viability - LYMP2-013 (AID 970). Note: series mostly up to about 92 µM; nearly all actives have a fitted effect of over 55% in size. The method in brief: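 Human lymphoblastoid cells, 2500/well, were preincubated 5 hr at 37 C, then treated with compounds for 24 hr at 37 C in complete medium. Intracellular ATP was read by CellTiter-Glo luminescence; AC50 from Hill-equation fits of concentration-response data.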
The nature of assay [8]: Cell Viability - LYMP2-017 (AID 972). Note: series mostly up to about 92 µM; nearly all actives have a fitted effect of over 55% in size. The method in brief:
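Human lymphoblastoid cells (2500/well) were seeded in complete medium, held 5 hr at 37 C, then exposed to compounds for 24 hr at 37 C. Intracellular ATP was read by CellTiter-Glo luminescence after 30 min at room temperature, with AC50 values from Hill-equation fits.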

A short description of assay [9]: Cell Viability - LYMP2-019 (AID 973). Note: nearly all actives have a fitted effect of over 55% in size. The method in brief: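 Human lymphoblastoid cells were seeded at 2500 cells/well, preincubated 5 hr at 37 C, then exposed to compounds for 24 hr at 37 C in complete medium. Intracellular ATP was measured by CellTiter-Glo luminescence; AC50 from Hill fits.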
The nature of assay [10]: Cell Viability - LYMP2-021 (AID 974).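 Note: compound exposure lasts 24 hours at 37 °C; nearly all actives have a fitted effect of over 55% in size.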 The method in brief:
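Human lymphoblastoid cells (2500/well) were preincubated 5 hr at 37 C, then exposed to compounds for 24 hr at 37 C in complete medium. Intracellular ATP was read by CellTiter-Glo luminescence; AC50 came from Hill-equation fits of concentration-response data.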

Assay [11] is described as follows: Cell Viability - LYMP2-023 (AID 975). The method in brief:
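Human lymphoblastoid cells (2500/well) were preincubated 5 hr at 37 C, then exposed to compounds for 24 hr at 37 C in complete medium. Cellular ATP was read by CellTiter-Glo luminescence, and AC50 came from Hill-equation fits.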

Assay [12] in a line: Cell Viability - LYMP2-025 (AID 976). Note: series mostly up to about 92 µM. The method in brief: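 Human lymphoblastoid LYMP2-025 cells (2500/well) were pre-incubated 5 hr at 37 C, then treated with compounds for 24 hr at 37 C in complete medium. Viability was read as intracellular ATP by CellTiter-Glo luminescence; AC50 from Hill fits.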
Assay [13] in a line: Cell Viability - LYMP2-002 (AID 977). Note: series mostly up to about 92 µM. The method in brief: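 Human lymphoblastoid LYMP2-002 cells, 2500 per well, exposed to compounds for 24 h at 37 C in complete medium; viability read as intracellular ATP by CellTiter-Glo luminescence, AC50 from Hill fits.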
Assay [14] is described as follows: Cell Viability - LYMP2-006 (AID 978). Note: nearly all actives have a fitted effect of over 60% in size. Note: potency is the fitted concentration of half-maximal effect. The method in brief:
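Potency values are Hill-fit AC50s for decreases in intracellular ATP (CellTiter-Glo luminescence). LYMP2-006 lymphoblastoid cells, 2500 per well, were exposed to compound in complete culture medium for 24 hr at 37 C.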

Assay [15] in a line: Cell Viability - LYMP2-007 (AID 979).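 Note: cells exposed to compound for 24 h before reading; nearly all actives have a fitted effect of over 60% in size.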 Note: potency is the fitted concentration of half-maximal effect. The method in brief:
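Human lymphoblastoid cells (2500/well) were plated in complete medium, incubated 5 hr at 37 C, then exposed to compounds for 24 hr at 37 C. Intracellular ATP was read by CellTiter-Glo luminescence after 30 min at room temperature; AC50 from Hill fits.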

Assay [16] is described as follows: Cell Viability - LYMP2-010 (AID 981). Note: nearly all actives have a fitted effect of over 55% in size. The method in brief:
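Human lymphoblastoid LYMP2-010 cells (2500/well) were preincubated 5 hr at 37 C, then exposed to compounds for 24 hr at 37 C in complete medium. Intracellular ATP was measured by CellTiter-Glo luminescence after 30 min at room temperature; AC50 from Hill-fitted concentration-response.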

A short description of assay [17]: Cell Viability - LYMP2-012 (AID 982).
Assay [18] is described as follows: Cell Viability - LYMP2-014 (AID 983). Note: series mostly up to about 92 µM; nearly all actives have a fitted effect of over 50% in size. The method in brief:
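Human lymphoblastoid cells (2500/well) were pre-incubated 5 hr at 37 C, then exposed to compounds in complete medium for 24 hr at 37 C. Intracellular ATP was read by CellTiter-Glo luminescence after 30 min at room temperature; AC50 from Hill fits.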

Assay [19] in a line: Cell Viability - LYMP2-016 (AID 984). Note: nearly all actives have a fitted effect of over 55% in size. The method in brief:
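Cytotoxicity was scored by luminescent ATP content (CellTiter-Glo) after 24 h compound exposure at 37 C of a human lymphoblastoid line at 2500 cells/well. Concentration-response data were fitted to the Hill equation for AC50.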

A short description of assay [20]: Cell Viability - LYMP2-018 (AID 985).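 Note: compound exposure lasted 24 hr at 37 °C; nearly all actives have a fitted effect of over 50% in size.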 The method in brief:
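Human lymphoblastoid cells (2500/well) were pre-incubated 5 hr at 37 C, then exposed to compounds for 24 hr at 37 C in complete medium. Viability was read as intracellular ATP by CellTiter-Glo luminescence; AC50 values came from Hill-equation fits.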

Records with an inconclusive call do not appear. Active and inactive are the calls of the source. Calls come from the whole dose curve; as a rule, active = well fitted curve in the direction sought with a large enough effect; inconclusive = small, poorly fitted or top-dose-only effect, or another doubt; inactive = no such curve, though single readings can be large; an effect the other way counts as inactive or inconclusive.

Consider `c1ccc2c(c1)c1cccc3ccc4cccc2c4c31`, for which the Potency result in assay [1], in assay [2], in [3], in assay [4], in assay [5] and in [6] was “inactive” in each case. In addition, the Potency result in [7], in assay [8], in assay [9], in assay [10], in assay [11] and in [12] was “inactive” each time. The Potency entry in assay [13], in assay [14], in assay [15], in assay [16], in assay [17] and in assay [18] was “inactive” each time. For the same molecule, the Potency result in [19] and in [20] was “inactive” in each case.
Regarding `COC(=O)c1ccc(C)cc1`, the Potency entry in assay [1], in assay [2], in assay [3], in assay [4], in [5] and in assay [6] was “inactive” throughout. The Potency entry in assay [7], in assay [8], in assay [9], in assay [10], in assay [11] and in assay [12] was “inactive” throughout. Besides, the Potency entry in assay [13], in [14], in assay [15], in assay [16], in [17] and in assay [18] was “inactive” throughout. In addition, the Potency entry in assay [19] and in assay [20] was “inactive” each time.
Regarding `O=C1c2ccccc2C(=O)C1c1ccc2ccccc2n1`, the Potency result in [1], in assay [2], in assay [3], in assay [4], in assay [5] and in assay [6] was “inactive” in each case. Further, the Potency entry in [7], in [8], in assay [9], in [10], in assay [11] and in [12] was “inactive” throughout. Further, the Potency result in assay [13], in assay [16], in assay [17], in assay [18], in [19] and in assay [20] was “inactive” in each case. For the same molecule, the Potency in assay [14] and in [15] was 39.8 µM (active) each time.
On to `CC1=CC(C)(C)Nc2ccccc21`, for which the Potency entry in assay [1], in assay [2], in assay [3], in assay [4], in assay [5] and in assay [6] was “inactive” in each case. Also, the Potency entry in assay [7], in assay [8], in assay [9], in [10], in [11] and in [12] was “inactive” throughout. For the same molecule, the Potency entry in [13], in assay [14], in assay [15], in [16], in assay [17] and in assay [18] was “inactive” throughout. Besides, the Potency result in [19] and in [20] was “inactive” each time.
Regarding `CCCN(CCC)C(=O)SCC`, the Potency result in assay [1], in [2], in assay [3], in [4], in assay [5] and in assay [6] was “inactive” throughout. Also, the Potency entry in assay [7], in assay [8], in assay [9], in assay [10], in [11] and in assay [12] was “inactive” throughout. Also, the Potency entry in assay [13], in assay [14], in assay [15], in [16], in [17] and in assay [18] was “inactive” in each case. For the same molecule, the Potency result in assay [19] and in assay [20] was “inactive” each time.
Consider `COCC(=O)O`, for which the Potency result in [1], in assay [2], in [3], in assay [4], in [5] and in assay [6] was “inactive” throughout. Besides, the Potency result in assay [7], in assay [8], in assay [9], in assay [10], in [11] and in [12] was “inactive” each time. The Potency entry in [13], in assay [14], in assay [15], in assay [16], in assay [17] and in assay [18] was “inactive” in each case. For the same molecule, the Potency entry in assay [19] and in [20] was “inactive” in each case.
Turning to `CCO[Si](CCCN)(OCC)OCC`, the Potency entry in assay [1], in [2], in assay [3], in assay [4], in [5] and in assay [6] was “inactive” each time. The Potency result in assay [7], in assay [8], in assay [9], in [10], in assay [11] and in assay [12] was “inactive” each time. Besides, the Potency result in [13], in [14], in assay [15], in assay [16], in assay [17] and in [18] was “inactive” throughout. For the same molecule, the Potency entry in assay [19] and in [20] was “inactive” in each case.
On to `CCC(C)c1ccccc1O` (stereo not given), for which the Potency result in [1], in [2], in [3], in [4], in [5] and in assay [6] was “inactive” in each case. Moreover, the Potency entry in [7], in [8], in [9], in [10], in assay [11] and in [12] was “inactive” throughout. For the same molecule, the Potency result in assay [13], in [14], in assay [15], in [16], in [17] and in assay [18] was “inactive” each time. For the same molecule, the Potency entry in assay [19] and in assay [20] was “inactive” throughout.
